This test can be described thus: HepG2 cell viability effects, profiling panel, calcein-AM fluorescence, 48 h, basal (AID 1164). Further: test concentration not given here. To be noted: higher = more signal.
`C=C(/C(=C/C[C@H](OC(C)=O)c1ccc(CO)o1)c1cc(C(=O)OC)ccc1OC)C(C)C`: the z-score is -0.812.

On to `COC(=O)[C@@]1(Cc2ccccc2)N=C(c2ccc(OCCCO)cc2)O[C@H]1c1ccccc1`, for which the z-score is -1.69.

As to `CC(C)C[C@@H]1NC(=O)[C@@H]2C[C@H](C(=O)NCc3ccc(F)cc3)[C@H](c3cccc(OCCO)c3)N2C1=O`, the z-score is 0.259.

For `O=C1c2ccccc2[C@](Cc2ccccc2I)(C(=O)NCCN2CCOCC2)[C@H](c2ccc(CO)cc2)N1C1CCCCC1`, the z-score was 1.52.

With `O=C1c2ccccc2[C@](Cc2ccccc2I)(C(=O)NCCN2CCOCC2)[C@H](c2ccc(CO)cc2)N1Cc1ccccc1Cl`, the z-score was 0.63.

With `CC(C)C(=C=CC[C@@H](O)c1ccc(OCCO)cc1)C[C@@H](O)COCc1ccccc1`, the z-score is 1.2.

For `COC(=O)[C@]1(CCC(=O)OC(C)(C)C)N=C(c2ccc(OCCCO)cc2)O[C@@H]1c1ccccc1CN=[N+]=[N-]`, the z-score was -3.03.

With `NC(=O)NCC#Cc1ccc2c(c1)[C@]1(C(=O)N2)[C@H](c2ccccc2OCCO)N2[C@H](c3ccccc3)[C@H](c3ccccc3)OC(=O)[C@H]2[C@@H]1C(=O)Nc1nc2ccccc2s1`, the z-score was -0.126.

Regarding `C=CCC(OC(C)=O)[C@@H]1[C@@H](N(Cc2ccc(-c3ccccc3)cc2)C(=O)Cc2ccc(OC)cc2)c2cc(OCCCO)ccc2N1C(=O)Cc1ccc2ccccc2c1` (stereo not given in full), the z-score was 0.71.

With `C=C(CCCC)C(=O)CC[C@@H](OC(=O)c1ccccc1-c1ccccc1C(=O)O)c1ccc(OCCO)cc1`, the z-score was 0.515.

For the molecule `CCCC[C@@H]1C[C@H]1[C@@H](NC(=O)c1ccco1)c1ccccc1C(F)(F)F`, the z-score is -0.489.

Turning to `CCOC(=O)C[C@H]1[C@H](OC(=O)c2cc3ccccc3oc2=O)[C@@H](NC(=O)c2ccccc2)c2cc(OCCCO)ccc2N1C(=O)c1ccc2ccccc2n1`, the z-score was -0.112.

Take `CCN(CC)c1ccc(N2CC=CC34O[C@@H]5C=CCCOC(=O)C5[C@H]3C(=O)N(CCCCCCO)[C@@H]4C2=O)cc1` (stereo not given in full): the z-score was 0.239.

For `COC(=O)[C@@]1(Cc2ccccc2)[C@H]2c3cc(C(=O)N(C)C)n(Cc4ccsc4Br)c3C[C@H]2CN1C(=O)c1ccccc1`, the z-score was 0.369.

As to `COCCOC(=O)N1C(=O)[C@@]2(c3ccccc31)[C@H](c1ccccc1OCCO)N1[C@H](c3ccccc3)[C@H](c3ccccc3)OC(=O)[C@H]1[C@@H]2C(=O)N1CCN(c2ncccn2)CC1`, the z-score is -0.478.

Consider `O[C@@H](Cc1ccccc1)[C@H]1C2C=CCCC=C2CN1Cc1cccc(Cl)c1` (stereo not given in full), for which the z-score is 1.31.

As to `COc1cc2c(cc1OC)CN(C(=O)[C@@H]1[C@H]3C(=O)O[C@H](c4ccccc4)[C@H](c4ccccc4)N3[C@H](c3ccccc3OCCO)[C@@]13C(=O)Nc1ccc(C#CCCO)cc13)CC2`, the z-score is 0.665.

As to `Cc1ccc(S[C@]2(C(=O)O)CC(=O)N(C(C)C)[C@@H]2c2ccc(CO)cc2I)cc1`, the z-score is 1.65.

As for `O=C1O[C@H](c2ccccc2)[C@H](c2ccccc2)N2[C@H]1[C@@H](C(=O)N1CCCCCCC1)[C@]1(C(=O)Nc3ccc(C#CCCO)cc31)[C@H]2c1ccccc1OCCO`, the z-score is 0.518.

Consider `C=CCNC(=O)[C@@H]1[C@H]2C(=O)O[C@H](c3ccccc3)[C@H](c3ccccc3)N2[C@H](c2ccc(O)cc2)[C@@]12C(=O)N(C(=O)OCCOC)c1ccc(C#CCNC(N)=O)cc12`, for which the z-score is 0.866.

`O=C(c1ccccc1)N1C(=O)[C@@]2(Cc3ccccc31)N=C(c1ccc(OCCCO)cc1)O[C@H]2c1ccccc1`: the z-score is -1.58.

Consider `C=C(/C(=C/C[C@H](OC(C)=O)c1ccccc1OCCO)c1cnc2ccccc2c1)C(C)C`, for which the z-score was 0.218.

`CC(C)C(CO)N1C(=O)[C@@H]2C3C(=O)OCCC/C=C\[C@H]3OC23C=CCN(CCN2CCOCC2)C(=O)[C@@H]13` (stereo not given in full): the z-score is -0.66.

As to `CCCC[C@H]1OB(O)C[C@H]2C1=C(COC)C[C@H]1C(=O)N(C)C(=O)[C@H]12`, the z-score is -0.653.

Take `COC(=O)[C@@]1(Cc2ccc(F)cc2)[C@H]2c3cc(C(=O)N(C)C)n(Cc4ccc(Cl)c(C(F)(F)F)c4)c3C[C@H]2CN1C(=O)c1ccccc1`: the z-score was -1.04.

On to `COc1ccc(CCNC(=O)[C@@]2(Sc3ccc(C)cc3)CC(=O)N(C3Cc4ccccc4C3)[C@@H]2c2ccc(CO)cc2I)cc1`, for which the z-score is 0.082.

For the molecule `CCCC[C@H]1OB(O)C[C@H]2C1=C(COC)Cn1c(=O)n(-c3ccccc3)c(=O)n12`, the z-score was -0.136.

For `CN(C)CCCCCCNC(=O)[C@@H]1C[C@@H]2C(=O)N[C@@H](Cc3ccccc3)C(=O)N2[C@@H]1c1ccc(O)cc1`, the z-score is -0.948.

As to `C=C(COC)/C(=C/C[C@H](OC(C)=O)c1ccc(CO)o1)c1cc(C(=O)OC)ccc1OC`, the z-score is -0.603.

Regarding `COC(=O)[C@@]1(Cc2ccc(OC)cc2)[C@@H]2C(=CC(=O)[C@H]2CC(=O)C(=O)N2CCCC2)CN1C(=O)c1ccccc1`, the z-score was -0.167.

For `Cc1ccc(N2C(=O)c3ccccc3[C@@H](C(=O)NC3CC3)[C@@H]2c2ccc(CO)cc2)nc1`, the z-score is -0.774.

Consider `COCCOC(=O)N1C(=O)[C@@]2(c3cc(C#CCC(C(=O)OC)C(=O)OC)ccc31)[C@H](C(=O)Nc1nc3ccccc3s1)[C@H]1C(=O)O[C@H](c3ccccc3)[C@H](c3ccccc3)N1[C@@H]2c1ccccc1OCCO`, for which the z-score is 1.31.

Regarding `COCCOC(=O)N1C(=O)[C@@]2(c3cc(C#CCC(C(=O)OC)C(=O)OC)ccc31)[C@H](c1ccccc1OCCO)N1[C@H](c3ccccc3)[C@H](c3ccccc3)OC(=O)[C@H]1[C@@H]2C(=O)NC[C@H](O)c1ccccc1`, the z-score is 0.015.

For `CCCC[C@@H]1C[C@H]1[C@@H](NC(=O)c1ccccc1)c1ccc(C(=O)OC)cc1`, the z-score was -0.197.

On to `O=C1[C@@]23C=C(Br)[C@H](C[C@@H]2CCOC3)[C@@]12CO2`, for which the z-score was -0.0809.

The values are drawn from PubChem BioAssay.
